GBA enhancer = enhancers of human beta-glucosidase activity in Gaucher fibroblasts. P04062. L444P Gaucher fibroblasts, 4-MU-glucoside fluorescence, 3 days. activation, % at 10 µM. actives 0.44% (n = 30,000). AID 784; in the data active = activation above about 65%
Target sequence (P04062 whole entry L483P): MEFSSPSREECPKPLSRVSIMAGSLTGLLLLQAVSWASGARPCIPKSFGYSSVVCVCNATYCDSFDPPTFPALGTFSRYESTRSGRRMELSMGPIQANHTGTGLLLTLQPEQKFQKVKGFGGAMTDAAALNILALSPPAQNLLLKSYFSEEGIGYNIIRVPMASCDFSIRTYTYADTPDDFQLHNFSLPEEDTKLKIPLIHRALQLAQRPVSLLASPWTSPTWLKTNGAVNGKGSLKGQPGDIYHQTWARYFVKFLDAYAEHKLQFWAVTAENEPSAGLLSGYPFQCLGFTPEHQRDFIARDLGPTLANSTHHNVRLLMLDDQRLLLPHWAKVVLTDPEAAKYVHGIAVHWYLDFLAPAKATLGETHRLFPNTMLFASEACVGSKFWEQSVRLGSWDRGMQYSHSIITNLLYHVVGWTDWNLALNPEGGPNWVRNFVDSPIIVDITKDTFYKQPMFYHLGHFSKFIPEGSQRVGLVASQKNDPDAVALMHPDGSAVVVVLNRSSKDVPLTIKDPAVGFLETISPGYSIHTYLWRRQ
A number is an active result. The entries come from a sample that favours hits as a whole.

`CCOCCCNC(=O)c1cn(C)c(=O)c2cc(OC)c(OC)cc12` gave GBA enhancer inactive.
COCCN(C(=O)Cn1nnc2ccccc21)C(C(=O)NC1CCCC1)c1cc(OC)ccc1OC (stereo unspecified) was read as GBA enhancer inactive.
For Cc1nc(NC(=O)c2ccccc2)sc1-c1csc(NCc2ccco2)n1 the results were GBA enhancer inactive.
Cc1ccc(CN2C(=O)CCC2C(=O)NCCN(CC(C)C)CC(C)C)cc1 (stereo unspecified) was read as GBA enhancer inactive.
Cc1ccc(S(=O)(=O)NC(=O)Nc2c(C)n(C)n(-c3ccccc3)c2=O)cc1 was read as GBA enhancer inactive.
Screening Cc1nc(C)c(-c2csc(NCc3ccco3)n2)s1 returned GBA enhancer 98.
Screening N#Cc1cc2c(=O)n3ccccc3nc2n(CCCn2ccnc2)c1=N returned GBA enhancer inactive.
CC(C)n1c(SCC(=O)N2c3ccccc3Sc3ccccc32)nc2c1c(=O)n(C)c(=O)n2C was read as GBA enhancer inactive.
For Brc1ccc(C2=Nn3c(nnc3-c3cccnc3)SC2)s1 the results were GBA enhancer 98.2.
Screening COC(=O)c1ccccc1NC(=O)n1cc(C)cn1 returned GBA enhancer inactive.
For Cc1ccc(C)c(OCC(=O)Nc2nonc2NC(=O)COc2cc(C)ccc2C)c1 the results were GBA enhancer inactive.
`O=C(O)CN1C(=O)CSc2ccccc21` gave GBA enhancer inactive.
COc1ccc(CNC(=O)CCCNS(=O)(=O)c2cccc3nonc23)cc1 was read as GBA enhancer 183.
Screening Cc1cc(C)cc(NC(=O)CN(C)S(=O)(=O)c2cccc3nsnc23)c1 returned GBA enhancer inactive.
For O=C(O)CN1C(=O)C2(OCCCO2)c2ccccc21 the results were GBA enhancer inactive.
Screening CCOC(=O)C1CCCN(c2nnnn2-c2ccccc2)C1 (stereo unspecified) returned GBA enhancer inactive.
`Cc1cccc2cc(CN(Cc3ccccc3)C(=O)N(C)C)c(=O)[nH]c12` gave GBA enhancer inactive.
`CC1=C(C(=O)N2CCCCCC2)C2(CCC(C)CC2)OC1=O` (stereo unspecified) gave GBA enhancer inactive.
`CCOC(=O)c1cc(NC(=O)c2ccoc2C)cc(C(=O)OCC)c1` gave GBA enhancer inactive.
`CN(C)CCNC(=O)c1cc2cc(Br)ccc2oc1=O` gave GBA enhancer inactive.
COc1cccc(NC(=O)C2CCCN2C(=O)Nc2cccc(F)c2)c1 (stereo unspecified) was read as GBA enhancer inactive.
C=CCNC(=O)CCCOc1cc(C)ccc1C was read as GBA enhancer 68.
`Cc1ccc(F)c(NC(=O)C2CCCCC2C(=O)O)c1` (stereo unspecified) gave GBA enhancer inactive.
CCCCNC(=O)C1CCCN1C(=O)Nc1cccc(OC)c1 (stereo unspecified) was read as GBA enhancer 73.4.
`CC1=C(C(N)=O)C(c2cccnc2)n2nc(-c3cccc(C)c3)nc2N1` (stereo unspecified) gave GBA enhancer inactive.
O=C1C2C3C=CC(C3)C2C(=O)N1CN(Cc1ccccc1)CN1C(=O)C2C3C=CC(C3)C2C1=O (stereo unspecified) was read as GBA enhancer inactive.
`CCn1c(SCC(=O)OCC(=O)N2c3ccccc3NC(=O)C2(C)C)nnc1-c1ccco1` gave GBA enhancer inactive.
`COc1ccc(-c2csc(NCc3ccco3)n2)cc1` gave GBA enhancer inactive.
`CCCNS(=O)(=O)c1ccc(C(=O)NCC2CCCO2)cc1` (stereo unspecified) gave GBA enhancer inactive.
CCCCn1c2nc3ccccc3nc2c2c(=O)n(C(C)CC)cnc21 (stereo unspecified) was read as GBA enhancer inactive.
`O=c1oc2ccccc2cc1C1=Nn2c(nnc2-c2cccnc2)SC1` gave GBA enhancer inactive.
CCOC(=O)c1c(C)[nH]c(C)c1C(=O)COC(=O)CCOc1ccccc1OC was read as GBA enhancer inactive.
Screening O=C(CCCNS(=O)(=O)c1cccc2nsnc12)NCc1ccccc1 returned GBA enhancer inactive.
Screening Cc1ccc(N2C(=O)Nc3ccc(Br)cc3C2(O)C(=O)NCCCN(C)C)cc1C (stereo unspecified) returned GBA enhancer 119.4.
Cc1cc(=O)oc2cc3c(cc12)OCCN3 was read as GBA enhancer inactive.
`CC1(C)Cc2cccc(OCC(=O)Nc3ccccc3N3CCOCC3)c2O1` gave GBA enhancer inactive.
Screening O=C(O)c1ccc2c(c1)CC(c1ccccc1)OC2=O (stereo unspecified) returned GBA enhancer inactive.
Cc1ccc(C)c(S(=O)(=O)C(C#N)c2nc3ccccc3nc2N2CCCC2)c1 (stereo unspecified) was read as GBA enhancer inactive.
Screening CCCCN(CC)CCCNC(=O)c1cc2cc3ccc(OC)cc3nc2o1 returned GBA enhancer 123.
Screening Cc1ccc(CN(Cc2cc3cccc(C)c3[nH]c2=O)C(=O)N(C)C)cc1 returned GBA enhancer inactive.
`CCN(CC)S(=O)(=O)c1csc(C(=O)NCc2ccccc2)c1` gave GBA enhancer inactive.
COc1ccc(CNC(=O)C(C#N)c2nc3ccccc3nc2N2CCCC2)cc1 (stereo unspecified) was read as GBA enhancer inactive.
CSc1nc2ccccc2n1CC(=O)Nc1c(C)n(C)n(-c2ccccc2)c1=O was read as GBA enhancer inactive.
`CCOc1ccccc1C1C(C(=O)Nc2ccccc2OC)=C(C)Nc2nnnn21` (stereo unspecified) gave GBA enhancer 152.5.
For O=S(=O)(CCSc1nc2ccccc2o1)Cc1ccccc1 the results were GBA enhancer inactive.
Screening COc1ccc(CN(Cc2cc3cccc(C)c3[nH]c2=O)C(=O)N(C)C)cc1 returned GBA enhancer 72.
`Cc1ccc2[nH]c(=O)c(CN(Cc3cccs3)Cc3nnnn3Cc3ccccc3)cc2c1` gave GBA enhancer inactive.
`COCCNC(=O)C(c1ccccc1)N(CCOC)C(=O)Cn1nnc2ccccc21` (stereo unspecified) gave GBA enhancer inactive.
For COCCCn1c(SCC(=O)OC2CCCCC2)nnc1-c1ccco1 the results were GBA enhancer 66.
For CC1Cc2nc(SCC(=O)NCC3CCCO3)n(Cc3ccccc3)c(=O)c2S1 (stereo unspecified) the results were GBA enhancer inactive.

Screens as filed in PubChem BioAssay.
